Unmarked numbers belong to inactive results. Records with an inconclusive call do not appear. The list shows a part of the results. The source made the active and inactive calls. Unless noted, the call rests on the fitted dose curve; in most records, active means well fitted curve in the direction sought with a large enough effect; inconclusive means small, poorly fitted or top-dose-only effect, or another doubt; inactive means no such curve, though single readings can be large; an effect the other way counts as inactive or inconclusive. Residues, ends and D or L forms follow the SMILES beside them.

A short description of assay [1]: qHTS for Inhibitors of Ubiquitin-specific Protease USP2a Using CHOP2 as the Reporter: Cytotox Assay (AID 652170).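 Further: HCT116 human colon cancer cells at 600 per well; plate controls were DMSO-treated cells for no effect and wells without cells for full effect; nearly all actives have a fitted effect of over 70% in size.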 In a few lines:
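Cytotoxicity read as ATP luminescence (CellTiter-Glo) after 72 hr compound treatment at 37 deg C. Cells: HCT116, 600/well in DMEM plus 10% FBS. Normalization between DMSO-treated cells and cell-free wells.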
For orientation: In qHTS, concentration-response curves come from the screen itself.

Assay [2] concerns the target Ubiquitin carboxyl-terminal hydrolase 2 (Homo sapiens) (UniProt O75604). In words: qHTS for Inhibitors of Ubiquitin-specific Protease USP2a Using CHOP2 as the Reporter: K484 Substrate (AID 652173).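 Further: cleavage of internally quenched K48 di-ubiquitin substrate measured as rising fluorescence over time; potency means the concentration at half of the fitted maximal effect; nearly all actives have a fitted effect of over 70% in size.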 In a few lines: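 Kinetic fluorescence (Ex 525/Em 598) tracked cleavage of an internally quenched K48 di-ubiquitin substrate, added as a 100 nM solution. The enzyme was added as a 5 nM USP2 solution before compound pinning, with no-enzyme controls. Buffer: Tris pH 8, beta-mercaptoethanol, CHAPS.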

The target in assay [3] is Calcium and integrin-binding protein 1 (Homo sapiens) (UniProt Q99828). In words: Primary qHTS for Identification of Calcium Integrin Binding Protein 1 (CIB1) Competitor (AID 1508620).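 Further: GST tagged CIB1 binding a fluorescein labelled alphaIIb integrin peptide tracer; top concentration of the series differs between compounds; on the % scale 0 is the no-effect control and ±100 the full control effect.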 In a few lines:
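Fluorescence polarization competition: CIB1-GST (1 uM final) preincubated with compound 15 min at room temperature, then FITC-labeled alphaIIb peptide (100 nM final) added for another 15 min. Polarization read at Ex 480/Em 540.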

The target in assay [4] is Cytochrome P450 3A4 (Homo sapiens) (UniProt P08684). In words: qHTS Assay for Inhibitors and Substrates of Cytochrome P450 3A4 (AID 884). Further: nearly all actives have a fitted effect of over 50% in size. Further: potency means the concentration at half of the fitted maximal effect. In a few lines:
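Luminescent readout of luciferin produced by CYP3A4 (20 nM) dealkylation of Luciferin-PPXE, 25 uM (its KM). NADPH-driven reaction ran 60 min at RT after 10 min compound preincubation; data scaled to 57 uM ketoconazole as 100% inhibition.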

For assay [5] the target is unchanged. In words: qHTS Assay for Activators of Cytochrome P450 3A4 (AID 885). Further: nearly all actives have a fitted effect of over 65% in size. In a few lines: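 Human CYP3A4 dealkylates Luciferin-PPXE to luciferin, which luciferase detection converts to light. Substrate was at its KM (25uM), buffer 200mM KPO4, reaction 60 min at RT.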
Assay [6] concerns the target Flap endonuclease 1 (Homo sapiens) (UniProt P39748). In words: qHTS Assay for the Inhibitors of FEN1: Confirmatory Assay for Cherry-picked Compounds (AID 720498). Further: potency means the concentration at half of the fitted maximal effect; nearly all actives have a fitted effect of over 60% in size. As to conditions: FEN1 flap cleavage, TAMRA/BHQ2 fluorogenic DNA substrate. In a few lines: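 Human FEN1 (10 nM reagent) was preincubated with compounds for 15 min at room temperature, then 50 nM final double-flap DNA substrate (5'-TAMRA flap, BHQ-2 quencher strand) was added. Fluorescence (ex 525/em 598 nm) was read at 0 and 15 min.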

Assay [7] addresses DNA polymerase kappa (Homo sapiens) (UniProt Q9UBT6). In words: qHTS for Inhibitors of Polymerase Kappa: Confirmatory Assay for Cherry-picked Compounds (AID 720501). Further: potency means the concentration at half of the fitted maximal effect. As to conditions: purified Pol-kappa, fluorescent strand-displacement substrate. In a few lines: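 Human Pol-kappa, dispensed at 10 nM, was preincubated with compounds for 15 min at room temperature. Reactions were started with primer/template substrate (50 nM final) carrying a TAMRA reporter strand and BHQ-2-quenched template, and fluorescence (ex 525/em 598 nm) was read at 0 and 10 min.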

In assay [8] the target is Lysosomal acid glucosylceramidase (Homo sapiens) (UniProt P04062). In words: Glucocerebrosidase-p2 (AID 348; in the data active means potency below about 10 µM; further: potency means the concentration at half of the fitted maximal effect). The note with it: purified GBA, blue fluorogenic substrate, 40 min. In a few lines:
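Normal human glucocerebrosidase (0.2 nM) with blue fluorogenic substrate (80 uM final) in citrate/phosphate pH 5.9 with 10mM sodium taurocholate, 0.01% tween-20; 40 min RT, NaOH/glycine stop; fluorescence Ex 365/Em 440; AC50 from a titration from 0.6 nM upwards.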

Assay [9] in a line: AP1 Signaling Pathway (AID 357; active means well fitted curve in either direction with a large enough effect, not every such curve was filed as active;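 further: ME-180 reporter cells stimulated with EGF at its EC50 level; on the % scale 0 is the no-effect control and ±100 the full control effect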). The note with it: ME-180 AP-1-bla reporter, EGF-induced, beta-lactamase ratio, 5 h; at 7.69 µM (top of the series) unless noted. In a few lines:
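A ratiometric CCF4 readout (405 nm excitation; 460 and 530 nm emission) quantified AP-1-driven beta-lactamase in ME-180 cells after 5 h with compound and EC50 EGF; AC50 values were derived for activators and inhibitors.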

Assay [10] addresses Cytochrome P450 1A2 (Homo sapiens) (UniProt P05177). In words: p450-cyp1a2 (AID 410; calls by dose curve; further: potency means the concentration at half of the fitted maximal effect). In a few lines:
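Luminescent demethylation readout: Luciferin-ME (100uM, equal to Km) turned over by 20nM CYP1A2 for 60 min at room temperature after NADPH regeneration addition, following 10 min compound preincubation. Normalization used 57 uM furafylline as full inhibition.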

The nature of assay [11]: NFAT Signaling Pathway (AID 444; active means well fitted curve in either direction with a large enough effect, not every such curve was filed as active;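 further: carbachol stimulus at about its EC50 of 1 µM final; on the % scale 0 is the no-effect control and ±100 the full control effect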). As to conditions: Jurkat NFAT-bla M1, carbachol, beta-lactamase ratio, 5 h; at 7.69 µM (top of the series) unless noted. In a few lines: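 Jurkat cells carrying an NFAT-driven β-lactamase reporter and co-transfected muscarinic M1 receptor were treated with compound plus carbachol (1 uM final, an EC50 level) for 5 h at 37 °C. CCF4 loading followed for 1 h at RT; 460/530 nm ratio gave %activity.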

A short description of assay [12]: Stat Signaling Pathway (AID 446; active means well fitted curve in either direction with a large enough effect, not every such curve was filed as active;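 further: ME-180 cervical cancer cells given 40 pM IL-6 alongside compound; SIE-controlled beta-lactamase reporter measured as 460/530 nm FRET emission ratio; on the % scale 0 is the no-effect control and ±100 the full control effect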). As to conditions: ME-180 (cervical carcinoma) SIE beta-lactamase reporter, IL-6 stimulated, 5 h; at 7.69 µM (top of the series) unless noted. In a few lines:
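Normalization used AC90 stimulation (300 pM IL-6) and AC90 inhibition (125 nM pan-JAK inhibitor at 40 pM IL-6). The underlying signal is SIE-driven beta-lactamase in ME-180 cells after 5 h IL-6 exposure with compound.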

The target in assay [13] is Glucocorticoid receptor (Homo sapiens) (UniProt P04150). In words: GR-GFP Redistribution (AID 450;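 active means compounds whose dose series gives a full or clear partial fitted curve of increased nuclear translocation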; further: potency means the concentration at half of the fitted maximal effect). The note with it: U2OS GR-GFP nuclear translocation, laser cytometry, 2 h.
Glucocorticoid receptor (Homo sapiens), sequence (P04150 whole entry, looked up): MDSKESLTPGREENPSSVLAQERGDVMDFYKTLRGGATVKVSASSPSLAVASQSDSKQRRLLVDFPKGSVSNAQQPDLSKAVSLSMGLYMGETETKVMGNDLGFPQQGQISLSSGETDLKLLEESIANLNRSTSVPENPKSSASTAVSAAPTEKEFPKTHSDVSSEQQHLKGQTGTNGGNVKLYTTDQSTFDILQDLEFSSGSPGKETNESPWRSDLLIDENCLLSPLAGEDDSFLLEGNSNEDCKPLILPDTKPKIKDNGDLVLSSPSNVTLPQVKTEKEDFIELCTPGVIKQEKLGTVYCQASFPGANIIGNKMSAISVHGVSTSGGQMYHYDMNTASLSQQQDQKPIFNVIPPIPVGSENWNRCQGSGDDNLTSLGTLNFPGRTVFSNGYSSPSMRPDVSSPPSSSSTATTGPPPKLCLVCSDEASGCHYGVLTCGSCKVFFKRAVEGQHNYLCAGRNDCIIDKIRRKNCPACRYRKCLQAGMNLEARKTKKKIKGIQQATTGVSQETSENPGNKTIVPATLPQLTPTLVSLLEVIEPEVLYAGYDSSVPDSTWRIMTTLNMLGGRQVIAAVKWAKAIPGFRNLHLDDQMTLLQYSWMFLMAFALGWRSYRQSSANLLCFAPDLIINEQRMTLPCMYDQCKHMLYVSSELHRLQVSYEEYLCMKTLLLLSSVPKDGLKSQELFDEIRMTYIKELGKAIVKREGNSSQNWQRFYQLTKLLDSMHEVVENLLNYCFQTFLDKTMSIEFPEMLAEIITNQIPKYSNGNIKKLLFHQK
For assay [14] the target is unchanged. In words: GR-EFC Redistribution (AID 451; calls by dose curve; further: potency means the concentration at half of the fitted maximal effect). The note with it: CHO-K1 GR-EFC translocation, beta-gal luminescence, 2 h. In a few lines:
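CHO-K1 cells stably expressing nuclear-localized β-gal enzyme acceptor and GR fused C-terminally to the enzyme donor fragment; ligand-driven nuclear translocation restores β-gal by complementation. Compounds titrated up to 46 uM final, 2 h at 37 °C; luminescence read.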

Assay [15] concerns the target Mitogen-activated protein kinase 10 (Mus musculus) (UniProt Q61831). In words: JNK3 AlphaScreen Assay (AID 530; active means well fitted curve in either direction with a large enough effect, not every such curve was filed as active). In a few lines:
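Phosphorylation of biotinylated GST-cJun(1-79) at Ser73 is measured by AlphaScreen proximity luminescence. Enzyme is JNK3 in HepG2 lysates activated with interleukin-1beta and tumor necrosis factor alpha; ATP is 10 uM final.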

Assay [16] concerns the target 3',5'-cyclic-AMP phosphodiesterase 4B (Homo sapiens) (UniProt Q07343). In words: qHTS Assay for Inhibitors of PDE-IV (AID 607; active means well fitted activation curve with a large enough effect in the main read-out, with a control signal flat, not every such curve was filed as active; further: % of control where 0% means no effect). In a few lines:
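HEK293 ACTOne cells with CNG channel (1000/well), endogenous PDE4; membrane potential dye, compounds up to 22.9 uM final. Fluorescence Ex 535/Em 590; RO 20-1724 (100 uM final) as reference.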

The target in assay [17] is Cytochrome P450 2C9 (Homo sapiens) (UniProt P11712). In words: qHTS Assay for Inhibitors and Substrates of Cytochrome P450 2C9 (AID 883). Further: on the % scale 0 is the no-effect control and ±100 the full control effect; nearly all actives have a fitted effect of over 60% in size. In a few lines: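 A luminogenic readout tracked human CYP2C9 (10nM) converting deoxyluciferin (100uM, at KM) in 25mM KPO4 during 60 min at 37C with regenerated NADPH. Values normalized to 57uM sulphaphenazole as complete inhibition.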
Cytochrome P450 2C9 (Homo sapiens), sequence (P11712 whole entry, looked up): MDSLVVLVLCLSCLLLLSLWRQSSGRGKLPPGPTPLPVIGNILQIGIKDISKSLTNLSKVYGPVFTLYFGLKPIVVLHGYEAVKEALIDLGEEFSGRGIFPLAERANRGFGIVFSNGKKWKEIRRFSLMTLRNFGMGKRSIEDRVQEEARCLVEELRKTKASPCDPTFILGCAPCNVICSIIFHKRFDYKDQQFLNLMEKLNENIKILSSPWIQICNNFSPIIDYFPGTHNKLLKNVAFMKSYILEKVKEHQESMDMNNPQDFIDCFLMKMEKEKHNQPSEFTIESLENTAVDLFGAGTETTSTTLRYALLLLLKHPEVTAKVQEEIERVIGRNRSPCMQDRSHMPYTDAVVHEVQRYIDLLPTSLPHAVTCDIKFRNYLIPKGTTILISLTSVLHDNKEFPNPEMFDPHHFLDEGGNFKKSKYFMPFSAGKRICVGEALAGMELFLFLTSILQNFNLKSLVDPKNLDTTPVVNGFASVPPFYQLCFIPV

The target in assay [18] is Cytochrome P450 2D6 (Homo sapiens) (UniProt P10635). In words: qHTS Assay for Inhibitors and Substrates of Cytochrome P450 2D6 (AID 891). Further: potency means the concentration at half of the fitted maximal effect; nearly all actives have a fitted effect of over 60% in size. In a few lines:
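Luminescent read-out of luciferin formed by 5 nM human CYP2D6 demethylating 30 uM Luciferin-ME EGE (Km level) over 60 min at room temperature after NADPH regeneration addition. Data normalized to full inhibition by 1.43 uM quinidine.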

The target in assay [19] is Cytochrome P450 2C19 (Homo sapiens) (UniProt P33261). In words: qHTS Assay for Inhibitors and Substrates of Cytochrome P450 2C19 (AID 899). Further: on the % scale 0 is the no-effect control and ±100 the full control effect; nearly all actives have a fitted effect of over 60% in size. In a few lines:
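NADPH-dependent conversion of Luciferin-H EGE (10uM, at KM) by 5nM enzyme in 50mM KPO4, 60 min at 37C following 10 min compound preincubation. Stopped with luciferin detection buffer; luminescence read after 20 min.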

Assay [20] can be described thus: Confirmation and Secondary Assay for Modulators of Hemoglobin Beta Chain Splicing at IVS2 654 locus (AID 910).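 Further: per-well total GFP intensity by laser scanning cytometry after 2-day treatment; % of control where 0% means no effect.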 In a few lines:
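HeLa cells stably carrying EGFP interrupted by mutant beta-globin IVS2-654 intron (CMV-driven) were treated with compound for 2 days at 37C; corrected splicing was scored as total peak GFP intensity per well (488 nm excitation, 500-520 nm emission).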

Assay [21] in a line: Confirmation and Secondary Assay for Modulators of Hemoglobin Beta Chain Splicing at IVS2 705 locus (AID 930).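 Further: HeLa cells stably expressing the EGFP-705 splicing reporter; GFP fluorescence per well restored by corrected splicing of the IVS2-705 intron in EGFP; % of control where 0% means no effect.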 In a few lines:
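First, HeLa EGFP-705 cells are seeded at 500/well in Optimem with 2% FCS and left overnight. Next, compound or DMSO is added for 2 days. Finally wells are laser-scanned and total peak GFP intensity scored.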

Assay [22] is described as follows: Counterscreen qHTS for small molecule stabilizers of the endoplasmic reticulum resident proteome: GLuc-NoTag assay (AID 1508627).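 Further: 0% = thapsigargin alone and -100% = DMSO vehicle control.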 In a few lines:
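Secreted GLuc lacking the SERCaMP modification is measured in SH-SY5Y cells exposed to compound for 19 h and then to thapsigargin (100 nM, 4 h) to deplete ER calcium; hits retested at 11 concentrations, up to 76.6 uM.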

A short description of assay [23]: Confirmatory qHTS for small molecule stabilizers of the endoplasmic reticulum resident proteome: Secreted ER Calcium Modulated Protein (SERCaMP) assay (AID 1508628). Further: on the % scale 0 is the no-effect control and ±100 the full control effect; nearly all actives have a fitted effect of over 40% in size. In a few lines: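 Reporter secretion upon ER calcium depletion (100 nM thapsigargin, 4 h, 37C) is measured as medium luminescence with coelenterazine, after 16 h compound pretreatment of SH-SY5Y-GLuc-SERCaMP cells; primary at three concentrations up to 38.3 uM, follow-up at 11 (up to 76.6 uM).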

Assay [24] is described as follows: Cell Viability qHTS for small molecule stabilizers of the endoplasmic reticulum resident proteome (AID 1508629). As to conditions: cell viability counter-screen, 100 nM thapsigargin for final 4 h.

Cytochrome P450 3A4 (Homo sapiens), sequence (P08684 whole entry, looked up): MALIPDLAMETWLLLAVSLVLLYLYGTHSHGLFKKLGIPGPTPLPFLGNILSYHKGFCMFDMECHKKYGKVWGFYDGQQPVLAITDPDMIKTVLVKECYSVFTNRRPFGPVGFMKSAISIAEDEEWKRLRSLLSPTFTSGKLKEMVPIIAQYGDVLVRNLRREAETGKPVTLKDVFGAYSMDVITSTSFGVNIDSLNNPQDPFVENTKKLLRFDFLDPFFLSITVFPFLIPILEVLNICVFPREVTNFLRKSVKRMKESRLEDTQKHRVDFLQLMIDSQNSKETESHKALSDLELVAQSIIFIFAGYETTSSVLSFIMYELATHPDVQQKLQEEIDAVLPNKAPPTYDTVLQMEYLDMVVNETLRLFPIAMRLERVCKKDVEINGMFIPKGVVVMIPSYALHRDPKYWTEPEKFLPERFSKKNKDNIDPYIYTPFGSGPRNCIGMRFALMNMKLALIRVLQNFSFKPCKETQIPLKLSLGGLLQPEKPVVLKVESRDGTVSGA
Ubiquitin carboxyl-terminal hydrolase 2 (Homo sapiens), sequence (O75604 whole entry, looked up): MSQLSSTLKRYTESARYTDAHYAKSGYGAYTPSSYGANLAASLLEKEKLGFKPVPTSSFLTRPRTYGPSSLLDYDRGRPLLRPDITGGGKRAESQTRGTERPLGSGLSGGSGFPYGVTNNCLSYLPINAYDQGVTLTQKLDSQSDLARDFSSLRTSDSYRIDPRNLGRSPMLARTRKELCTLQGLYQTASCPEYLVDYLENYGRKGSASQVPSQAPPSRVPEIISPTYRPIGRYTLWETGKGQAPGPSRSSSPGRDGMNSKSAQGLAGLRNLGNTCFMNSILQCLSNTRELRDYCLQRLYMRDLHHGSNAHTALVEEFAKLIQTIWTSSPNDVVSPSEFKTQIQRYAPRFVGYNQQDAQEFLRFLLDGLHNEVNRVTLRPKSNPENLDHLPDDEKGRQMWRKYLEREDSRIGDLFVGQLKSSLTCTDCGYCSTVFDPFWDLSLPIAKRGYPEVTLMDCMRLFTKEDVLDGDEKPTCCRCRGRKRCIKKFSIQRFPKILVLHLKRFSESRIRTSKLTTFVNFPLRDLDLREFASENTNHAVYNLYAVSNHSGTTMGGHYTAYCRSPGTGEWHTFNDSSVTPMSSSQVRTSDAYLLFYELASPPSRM
Calcium and integrin-binding protein 1 (Homo sapiens), sequence (Q99828 whole entry, looked up): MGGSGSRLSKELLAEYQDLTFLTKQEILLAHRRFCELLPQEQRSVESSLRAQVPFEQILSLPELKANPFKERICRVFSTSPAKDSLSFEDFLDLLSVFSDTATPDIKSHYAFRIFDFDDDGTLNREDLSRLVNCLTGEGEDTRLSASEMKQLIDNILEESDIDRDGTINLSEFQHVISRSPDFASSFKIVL
Flap endonuclease 1 (Homo sapiens), sequence (P39748 whole entry, looked up): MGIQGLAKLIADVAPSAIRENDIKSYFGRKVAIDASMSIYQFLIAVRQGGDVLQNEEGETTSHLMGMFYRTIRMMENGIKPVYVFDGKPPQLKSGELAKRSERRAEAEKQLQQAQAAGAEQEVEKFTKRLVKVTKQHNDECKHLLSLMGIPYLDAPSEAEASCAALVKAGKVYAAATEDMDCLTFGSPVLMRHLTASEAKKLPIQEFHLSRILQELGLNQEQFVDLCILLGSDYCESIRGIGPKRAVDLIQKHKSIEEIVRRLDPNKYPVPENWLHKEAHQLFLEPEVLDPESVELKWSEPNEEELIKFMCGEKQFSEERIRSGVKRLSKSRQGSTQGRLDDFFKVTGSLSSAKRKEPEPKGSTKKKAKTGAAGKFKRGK
3',5'-cyclic-AMP phosphodiesterase 4B (Homo sapiens), sequence (Q07343 whole entry, looked up): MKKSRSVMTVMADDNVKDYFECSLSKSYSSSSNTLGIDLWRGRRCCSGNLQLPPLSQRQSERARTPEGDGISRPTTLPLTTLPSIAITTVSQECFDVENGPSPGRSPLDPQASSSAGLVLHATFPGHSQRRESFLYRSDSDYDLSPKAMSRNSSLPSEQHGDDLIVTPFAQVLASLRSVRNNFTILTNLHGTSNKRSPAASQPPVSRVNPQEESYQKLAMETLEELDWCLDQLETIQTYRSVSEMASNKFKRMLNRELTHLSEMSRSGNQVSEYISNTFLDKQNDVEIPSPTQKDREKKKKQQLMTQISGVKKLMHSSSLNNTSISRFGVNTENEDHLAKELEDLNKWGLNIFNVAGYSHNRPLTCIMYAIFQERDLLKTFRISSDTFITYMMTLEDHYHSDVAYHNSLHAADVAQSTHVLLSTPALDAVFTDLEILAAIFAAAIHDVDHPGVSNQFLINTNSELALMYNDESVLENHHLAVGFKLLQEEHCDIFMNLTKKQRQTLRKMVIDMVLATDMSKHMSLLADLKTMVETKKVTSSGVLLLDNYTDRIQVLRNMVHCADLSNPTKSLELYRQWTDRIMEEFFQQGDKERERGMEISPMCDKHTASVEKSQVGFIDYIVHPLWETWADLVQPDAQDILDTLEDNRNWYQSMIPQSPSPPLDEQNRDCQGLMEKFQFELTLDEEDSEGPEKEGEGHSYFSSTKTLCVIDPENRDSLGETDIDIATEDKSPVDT
Lysosomal acid glucosylceramidase (Homo sapiens), sequence (P04062 whole entry, looked up): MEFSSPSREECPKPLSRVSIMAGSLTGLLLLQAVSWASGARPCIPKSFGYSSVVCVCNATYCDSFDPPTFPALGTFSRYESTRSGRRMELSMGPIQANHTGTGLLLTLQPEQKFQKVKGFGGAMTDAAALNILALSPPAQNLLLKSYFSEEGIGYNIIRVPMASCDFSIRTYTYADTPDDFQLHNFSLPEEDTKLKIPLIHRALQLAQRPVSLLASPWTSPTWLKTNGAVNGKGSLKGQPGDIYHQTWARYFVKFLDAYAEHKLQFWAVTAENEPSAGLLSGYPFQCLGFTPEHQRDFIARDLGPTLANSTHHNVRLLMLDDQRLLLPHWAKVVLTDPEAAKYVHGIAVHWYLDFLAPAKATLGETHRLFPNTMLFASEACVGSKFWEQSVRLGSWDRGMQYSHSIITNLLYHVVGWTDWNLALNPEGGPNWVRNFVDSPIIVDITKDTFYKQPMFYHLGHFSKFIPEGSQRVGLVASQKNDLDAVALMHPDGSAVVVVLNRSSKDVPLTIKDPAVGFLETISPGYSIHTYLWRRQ
Cytochrome P450 1A2 (Homo sapiens), sequence (P05177 whole entry, looked up): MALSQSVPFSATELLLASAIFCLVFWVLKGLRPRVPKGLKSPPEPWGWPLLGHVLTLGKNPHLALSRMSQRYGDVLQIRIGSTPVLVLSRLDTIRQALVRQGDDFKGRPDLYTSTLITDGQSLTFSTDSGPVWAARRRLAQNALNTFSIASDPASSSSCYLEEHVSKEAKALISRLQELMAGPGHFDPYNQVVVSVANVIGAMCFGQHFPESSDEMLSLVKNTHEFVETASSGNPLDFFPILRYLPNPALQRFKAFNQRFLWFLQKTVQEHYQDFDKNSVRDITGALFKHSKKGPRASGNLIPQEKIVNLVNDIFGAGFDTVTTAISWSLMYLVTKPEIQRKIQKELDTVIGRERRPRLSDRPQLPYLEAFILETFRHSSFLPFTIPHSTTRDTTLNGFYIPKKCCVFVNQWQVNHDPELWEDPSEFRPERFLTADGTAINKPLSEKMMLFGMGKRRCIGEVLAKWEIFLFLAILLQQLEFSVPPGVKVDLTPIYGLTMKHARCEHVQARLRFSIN

For the molecule `COc1ccc(Cl)cc1C(=O)Nc1nc(-c2ccccc2)cs1`, the Potency entry in assay [1] and in assay [3] was “inactive” each time. Further, the Potency in assay [2] was 9.68 µM (active).

Consider `Cc1ccc(S(=O)(=O)Nc2cccc(C(=O)Nc3nc(-c4ccccc4)cs3)c2Cl)cc1`, for which the Potency in assay [2] was 3.43 µM (active). Besides, the Potency entry in assay [3] was “inactive”.

With `Cc1ccc(S(=O)(=O)Nc2cccc(C(=O)Nc3nc(-c4ccccc4)cs3)c2)cc1`, in [2], the Potency is 3.43 µM (active). Moreover, the Potency result in assay [3] was “inactive”.

Consider `Cc1ccc(-c2cc(C(=O)Nc3ccc(S(N)(=O)=O)cc3)c3ccccc3n2)cc1C`, for which the Potency entry in [1] and in assay [3] was “inactive” throughout. Also, the Potency in assay [2] is 7.69 µM (active).

Take `Cc1nc(NCc2ccccc2)c2nc(-c3ccccc3)n(CCN3CCOCC3)c2n1`: in assay [4], the Potency was 0.631 µM (active). For the same molecule, in assay [5], the Potency entry was “inactive”.

Take `Cc1nc(NC2CCCCC2)c2nc(-c3ccccc3)n(CC3CCN(C)CC3)c2n1`: the Potency result in assay [4] was “inactive”.

With `COc1ccc(-c2ccc3ncnc(NCc4cccs4)c3c2)cc1OC`, in assay [6], the Potency is 37.9 µM (active).

As for `COc1ccc(C2=Nn3c(nnc3-c3ccccc3OC)SC2)cc1OC1CCCC1`, the Potency in assay [7] was 4.23 µM (active).

Consider `CN1CCN(c2nc(-c3ccc(N(C)C)cc3)nc3ccccc23)CC1`, for which the Potency in [8] is more than 11.4 µM; in [10], 12.6 µM (active); in assay [13] it was more than 46 µM; in assay [14] it was more than 46 µM; in assay [4], 15.8 µM (active); in [18], 3.16 µM (active). The activity change, negative = inhibition in assay [9] was 5.88%; in assay [11], -2.47%; in assay [17] it was 9.44% [at 2.29 µM]. In assay [12], the activity, negative = inhibition is 3.05%. In addition, the molecule was classed as inactive in assay [15], in assay [20] and in assay [21]. The Potency entry in [16], in assay [5], in assay [19], in assay [22] and in assay [23] was “inactive” each time. Also, the max response in assay [24] is 17.5%.

For the molecule `CC[C@H](C)[C@H](NC(=O)[C@H](CC(=O)O)NC(=O)[C@H](CC(N)=O)NC(=O)[C@@H](NC(=O)[C@H](CCCNC(=N)N)NC(=O)[C@@H](NC(=O)[C@@H](NC(=O)[C@@H](NC(=O)[C@@H](NC(=O)[C@H](CCCCN)NC(=O)[C@@H](NC(=O)[C@H](CC(C)C)NC(=O)[C@@H](NC(=O)[C@H](CCCCN)NC(=O)[C@@H](NC(=O)[C@H](CC(=O)O)NC(=O)[C@H](CC(=O)O)NC(=O)[C@H](CCC(N)=O)NC(=O)[C@@H](NC(=O)[C@H](CCCCN)NC(=O)[C@H](CCC(N)=O)NC(=O)[C@@H](NC(=O)[C@@H]1CCCN1C(=O)[C@@H](N)C(C)C)[C@@H](C)CC)C(C)C)[C@@H](C)O)[C@@H](C)O)[C@@H](C)CC)[C@@H](C)O)[C@@H](C)CC)C(C)C)[C@@H](C)O)[C@@H](C)CC)C(=O)N[C@@H](CO)C(=O)N[C@@H](Cc1cnc[nH]1)C(=O)N[C@H](C(=O)N[C@@H](CCC(N)=O)C(=O)N[C@@H](CO)C(=O)N[C@H](C(=O)N[C@@H](CO)C(=O)N[C@@H](CO)C(=O)N[C@@H](CCCCN)C(=O)N[C@@H](CCC(N)=O)C(=O)N[C@@H](CCCCN)C(=O)O)C(C)C)[C@@H](C)O` (H-VPIQKVQDDTKTLIKTIVTRINDISHTQSVSSKQK-OH), the activity change, negative = inhibition in [22] was -4.21% [at 9.46 µM]. The activity change, negative = decrease in assay [23] was -1.59% [at 9.4 µM]. Moreover, the max response in [24] is 4.6%.

Source of the values: PubChem BioAssay (NCATS).
